Results filed as inconclusive are left out. Calls come from the whole dose curve; as a rule, active = well fitted inhibition curve with a large enough effect; inconclusive = small, poorly fitted or top-dose-only effect; inactive = flat fitted curve, though single readings scatter.
Test system: Zika virus NS2B-NS3 protease
Assay: Primary screen GU AMC qHTS for Zika virus inhibitors (AID 1347154);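 note: 0% = no-inhibitor control and -100% = no-enzyme control; nearly all actives have a fitted effect of over 70% in size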
Settings: Zika NS2B-NS3 unlinked protease, AMC fluorogenic substrate; series mostly up to 54.1 µM; activity change, negative = inhibition: at the top concentration
Outline: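 Unlinked Zika NS2B hydrophilic domain–NS3 protease complex at 25 nM in 10 mM Tris-HCl pH 8.0, 0.01% Tween 20, with an AMC peptide substrate. Fluorescence change (340/450 nm) over 15 min at room temperature, normalized to controls, fitted to 4-parameter Hill.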

Activity change, negative = inhibition, inactive:
Nc1nc2c([nH]c(=O)n2[C@@H]2O[C@H](CO)[C@@H](O)[C@H]2O)c(=O)[nH]1 7.35% [at 6.83 µM]
O=C(O)C(Cc1ccc2c(c1)oc1ccccc12)NCP(=O)(O)O (stereo not given) 9.27%
CCCCC/C=C\C\C=C/C=C/C=C/[C@@H](SC[C@H](N)C(=O)NCC(=O)O)[C@@H](O)CCCC(=O)O 13.3% [at 0.59 µM]
O=C(O)c1cc(N(Cc2ccccc2O)Cc2cc(O)ccc2O)ccc1O 15.8%
COc1ccc(CCCn2ncc3c2nc(N)n2nc(-c4ccco4)nc32)cc1 8%
CC(=Nc1ccccc1N)c1c(C)cc(=O)n(O)c1O -3.55%
COc1cccc(OC)c1-c1cc(C(=O)NC2(C(=O)O)C3CC4CC(C3)CC2C4)nn1-c1ccc(C(=O)N(C)CCCN(C)C)cc1C(C)C (stereo not given) 3.42%
O=C(Nc1ccc([N+](=O)[O-])cc1O)Nc1ccccc1Br -4.49%
CC(C)c1cc(/C=C(\C#N)C(=O)NCCCc2ccccc2)cc(C(C)C)c1O -5.19%
O=C(O)C1CC(CCCP(=O)(O)O)CCN1 (stereo not given) 11.8%
CC12CCC3C(CCC4CC(O)CCC43C)C1CC=C2c1ccccc1 (stereo not given) 10.4%
C[C@H](CCC(=O)NCC(=O)O)C1CC[C@H]2C3CC[C@@H]4C[C@H](O)CC[C@]4(C)C3C[C@H](O)[C@]12C (stereo not given in full) 8.14%
CCOC(=O)C1OC1C(=O)NC(CC(C)C)C(=O)NCCC(C)C (stereo not given) 6.92% [at 104 µM]
CCCCn1c(=O)c2[nH]c(C34CC5CC(CC3C5)C4)nc2n(CCCO)c1=O 2.49%
O=c1[nH]cnc2c1ncn2C1O[C@H](CO)[C@@H](O)[C@H]1O (stereo not given in full) 9.34%

Source: PubChem BioAssay (NCATS)
